Drawing on PubChem BioAssay, this text covers composite z-score, composite Z-score and z-score for 6 molecules.

One experiment has as its target Albumin (Bos taurus) (UniProt P02769). The experiment can be described thus: bovine serum albumin binders on microarray, profiling panel, artefact control for SMM control protein annotation, biochemical, small-molecule microarray, Alexa647 label, 635/667 nm fluorescence (AID 1118).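 Also: score merges 667 nm emission intensity and signal-to-noise per printed compound spot.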 As to conditions: BSA-A647 binding, fluorescence 635 nm, higher = more signal.
Experiment [1] can be described thus: small-molecule microarray binders of probe aXIP, primary screen, biochemical, NeuroSMM set, 635/667 nm fluorescence (AID 1119).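 Also: probe is the protein aXip251-270 applied at 1 µg/mL to compound-printed slides; binding of probe to printed compounds measured as 667 nm fluorescence plus signal to noise.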 The note with it: higher = more signal, called active from +8 up or from −8 down.
Experiment [2] can be described thus: small-molecule binders of probe aNOTCH3, primary screen, biochemical, small-molecule microarray, 635/667 nm fluorescence (AID 1120).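 Also: probe is a biotin-tagged antibody raised against NOTCH3 rather than NOTCH3 protein; score merges spot fluorescence near 667 nm with spot signal to noise.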 As to conditions: higher = more signal.
Experiment [3] is described as follows: small-molecule binders of probe aNOTCH2, primary screen, biochemical, small-molecule microarray, 635/667 nm fluorescence (AID 1121).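 Also: score merges feature fluorescence read at 667 nm with its signal to noise.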 As to conditions: higher = more signal.
For experiment [4], the target named is Carbonic anhydrase 2 (Homo sapiens) (UniProt P00918). The experiment is described as follows: CAII small-molecule binders, profiling panel, biochemical, small-molecule microarray, Alexa647-labelled CAII (AID 1122). The note with it: CAII-A647 binding fluorescence, higher = more signal.
A short description of experiment [5]: COS7 lysate on small-molecule microarray, probe aHis, 635 nm (AID 1123).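 Also: z-score combines 667nm fluorescence intensity with signal-to-noise per printed compound spot.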 The note with it: COS7 cell lysate, fluorescence, higher = more signal.
The nature of experiment [6]: compound binding in COS7 lysate, probe aLAP1, primary screen, cell lysate, small-molecule microarray (AID 1124).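 Also: lysate comes from COS7 cells expressing LAP1 and is applied at 0.3 µg/mL; score merges spot fluorescence near 667 nm with signal-to-noise over triplicate slides.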 As to conditions: probe aLAP1, fluorescence, higher = more signal.
For a further experiment, the system named is Sam68 (KHDRBS1). The experiment is described as follows: Sam68 small-molecule binders, primary screen, biochemical, small-molecule microarray, 635 nm fluorescence (AID 1125).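 Also: score merges 667 nm channel intensity with signal to noise over triplicate slides.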 As to conditions: small-molecule microarray binding, higher = more signal.
The test system of experiment [7] is Chordin-like protein 2 (CHRDL2). The experiment can be described thus: CHRDL2 small-molecule binders, primary screen, biochemical, small-molecule microarray, 635 nm fluorescence (AID 1126).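 Also: printed compound slides probed with Chrdl2 protein at 4 µg/mL for 1 h at 4 C; score merges 667 nm emission intensity with signal to noise over three replicate slides.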 The note with it: small-molecule microarray binding, fluorescence 635 nm; higher = more signal.
Experiment [8] concerns the target Concanavalin-A (Canavalia ensiformis) (UniProt P02866). The experiment can be described thus: ConA small-molecule binders, primary screen, artefact control for SMM control protein annotation, biochemical, small-molecule microarray, Alexa647 label, 635 nm (AID 1127).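 Also: z combines 667 nm emission intensity with signal-to-noise across three replicate slides.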 The note with it: ConA-A647 binding fluorescence, higher = more signal.
Experiment [9] in a line: anti-His antibody binders, primary screen, artefact control for SMM control protein annotation, biochemical, small-molecule microarray, 635 nm fluorescence (AID 1128).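 Also: score merges feature fluorescence with signal-to-noise for each printed compound spot.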 As to conditions: anti-His Alexa647 antibody binding, higher = more signal.
The subject of experiment [10] is Human papillomavirus type 1a E7 protein (residues 1-88). The experiment can be described thus: HPV1a E7 small-molecule binders, primary screen, biochemical, small-molecule microarray, residues 1-88, 635 nm (AID 1129). As to conditions: small-molecule microarray binding, fluorescence 635 nm; higher = more signal.
The target in experiment [11] is Focal adhesion kinase 1 (Homo sapiens) (UniProt Q05397). The experiment is described as follows: small-molecule microarray binders of FAK, primary screen, biochemical, 635/667 nm fluorescence, BSA, DTT (AID 1130).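 Also: composite of spot emission at 667 nm and signal to noise over triplicate slides.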 As to conditions: PTK2 binding, 635 nm fluorescence, higher = more signal.
Sequence of Focal adhesion kinase 1 (Homo sapiens) (Q05397 whole entry, looked up): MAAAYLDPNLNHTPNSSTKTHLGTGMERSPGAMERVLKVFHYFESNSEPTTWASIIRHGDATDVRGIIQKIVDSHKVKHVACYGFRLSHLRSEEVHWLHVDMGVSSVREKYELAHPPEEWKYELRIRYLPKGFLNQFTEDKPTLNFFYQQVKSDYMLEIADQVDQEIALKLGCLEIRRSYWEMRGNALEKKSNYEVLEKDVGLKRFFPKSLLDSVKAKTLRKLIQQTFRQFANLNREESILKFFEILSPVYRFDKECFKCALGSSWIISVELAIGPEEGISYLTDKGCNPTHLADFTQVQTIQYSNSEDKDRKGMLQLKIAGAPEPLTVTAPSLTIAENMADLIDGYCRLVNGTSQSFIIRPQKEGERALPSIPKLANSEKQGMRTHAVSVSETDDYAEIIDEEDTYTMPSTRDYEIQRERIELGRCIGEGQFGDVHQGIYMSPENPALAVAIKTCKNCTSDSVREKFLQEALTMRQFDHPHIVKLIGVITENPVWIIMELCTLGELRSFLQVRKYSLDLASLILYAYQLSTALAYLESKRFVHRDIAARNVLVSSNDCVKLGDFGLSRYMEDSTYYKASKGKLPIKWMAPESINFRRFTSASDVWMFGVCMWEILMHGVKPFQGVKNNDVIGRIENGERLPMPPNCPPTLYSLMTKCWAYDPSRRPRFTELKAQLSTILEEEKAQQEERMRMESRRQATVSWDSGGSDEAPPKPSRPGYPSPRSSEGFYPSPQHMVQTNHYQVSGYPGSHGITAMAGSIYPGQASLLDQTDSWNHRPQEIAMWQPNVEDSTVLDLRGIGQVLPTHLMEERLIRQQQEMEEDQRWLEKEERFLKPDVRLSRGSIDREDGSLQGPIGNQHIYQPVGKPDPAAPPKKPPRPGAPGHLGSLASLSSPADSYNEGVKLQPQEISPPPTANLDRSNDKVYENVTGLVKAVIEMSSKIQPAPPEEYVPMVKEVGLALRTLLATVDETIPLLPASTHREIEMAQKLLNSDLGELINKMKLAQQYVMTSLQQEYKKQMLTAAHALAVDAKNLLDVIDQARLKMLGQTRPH
Experiment [12] relates to Fibrinogen (Alexa647-labelled). The experiment is described as follows: fibrinogen binders on compound microarrays, profiling panel, artefact control for SMM control-protein annotation, biochemical, small-molecule microarray, 635/667 nm fluorescence (AID 1131).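 Also: z-score merges 667 nm fluorescence with per-spot signal-to-noise over triplicate slides.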 The note with it: fibrinogen-A647 binding fluorescence, higher = more signal.
The target in experiment [13] is Follistatin (Homo sapiens) (UniProt P19883). The experiment is described as follows: follistatin binders on small-molecule microarrays, primary screen, biochemical, small-molecule microarray, 635/667 nm fluorescence (AID 1132). As to conditions: FST binding, 635 nm fluorescence, higher = more signal.
Sequence of Follistatin (Homo sapiens) (P19883 whole entry, looked up): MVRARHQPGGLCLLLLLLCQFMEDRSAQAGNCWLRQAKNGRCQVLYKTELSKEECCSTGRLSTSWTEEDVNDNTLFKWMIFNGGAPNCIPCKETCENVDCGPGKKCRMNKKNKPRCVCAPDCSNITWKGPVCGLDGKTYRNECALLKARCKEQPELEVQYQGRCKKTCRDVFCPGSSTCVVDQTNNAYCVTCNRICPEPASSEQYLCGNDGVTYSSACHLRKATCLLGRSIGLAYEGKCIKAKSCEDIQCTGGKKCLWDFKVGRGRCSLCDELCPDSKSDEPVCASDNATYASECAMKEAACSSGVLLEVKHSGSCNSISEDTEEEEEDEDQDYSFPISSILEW
Experiment [14] deals with Fibroblast growth factor 2 (Homo sapiens) (UniProt P09038). The experiment can be described thus: FGF2 binders on small-molecule microarrays, primary screen, biochemical, small-molecule microarray, 635/667 nm fluorescence (AID 1133). As to conditions: small-molecule microarray binding, FGF2, fluorescence 635/667; higher = more signal.
Sequence of Fibroblast growth factor 2 (Homo sapiens) (P09038 whole entry, looked up): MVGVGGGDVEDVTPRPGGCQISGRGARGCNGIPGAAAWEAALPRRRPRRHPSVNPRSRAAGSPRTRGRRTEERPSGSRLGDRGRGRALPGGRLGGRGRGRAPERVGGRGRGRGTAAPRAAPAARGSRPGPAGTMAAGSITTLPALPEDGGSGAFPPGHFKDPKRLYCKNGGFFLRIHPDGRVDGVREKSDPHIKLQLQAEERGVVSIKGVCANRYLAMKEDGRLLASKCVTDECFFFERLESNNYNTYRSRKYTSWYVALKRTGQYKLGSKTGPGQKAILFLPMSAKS
Experiment [15] is described as follows: mitochondrial membrane potential change in A549 cells, profiling panel, cell-based, JC-1 fluorescence, basal, 24 h, 100 nL (AID 1138).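 Also: A549 lung adenocarcinoma cells under basal conditions with no added stimulus; test concentration not given here.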 The note with it: higher = more signal.
The next experiment relates to Lefty1. The experiment is described as follows: Lefty1 binders on small-molecule microarrays, primary screen, biochemical, small-molecule microarray, 635/667 nm fluorescence (AID 1139). As to conditions: small-molecule microarray binding, fluorescence 635/667; higher = more signal.
The test system of experiment [16] is wheat germ agglutinin (Triticum aestivum), Alexa647-labelled. The experiment is described as follows: wheat germ agglutinin binders on compound microarrays, profiling panel, artefact control for SMM control-protein annotation, biochemical, small-molecule microarray, 635/667 nm fluorescence (AID 1140).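 Also: score merges 667 nm feature emission with signal to noise over triplicate slides.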 The note with it: WGA-A647 binding, 635 nm fluorescence, higher = more signal.

Experiment [17] addresses Luciferin 4-monooxygenase (Photinus pyralis) (UniProt P08659). The experiment can be described thus: firefly luciferase enzyme inhibitors, primary screen, biochemical, luminescence, purified enzyme, 2006 set (AID 1141).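 Also: cell-free assay with purified firefly luciferase at 100 ng per well in PBS; test concentration not given here.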 The note with it: SteadyGlo luminescence, 30 min, higher = more signal, called active from +8 up or from −8 down.

The source made the active and inactive calls.

Sequence of Concanavalin-A (Canavalia ensiformis) (P02866 whole entry, looked up): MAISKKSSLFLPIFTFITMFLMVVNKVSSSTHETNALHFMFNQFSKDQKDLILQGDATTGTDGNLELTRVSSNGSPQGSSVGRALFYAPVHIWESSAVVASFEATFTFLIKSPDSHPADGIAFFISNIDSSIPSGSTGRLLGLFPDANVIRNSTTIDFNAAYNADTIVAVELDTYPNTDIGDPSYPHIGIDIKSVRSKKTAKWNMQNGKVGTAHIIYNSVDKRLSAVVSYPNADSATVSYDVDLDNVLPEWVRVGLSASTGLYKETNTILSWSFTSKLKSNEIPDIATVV
Sequence of Luciferin 4-monooxygenase (Photinus pyralis) (P08659 whole entry, looked up): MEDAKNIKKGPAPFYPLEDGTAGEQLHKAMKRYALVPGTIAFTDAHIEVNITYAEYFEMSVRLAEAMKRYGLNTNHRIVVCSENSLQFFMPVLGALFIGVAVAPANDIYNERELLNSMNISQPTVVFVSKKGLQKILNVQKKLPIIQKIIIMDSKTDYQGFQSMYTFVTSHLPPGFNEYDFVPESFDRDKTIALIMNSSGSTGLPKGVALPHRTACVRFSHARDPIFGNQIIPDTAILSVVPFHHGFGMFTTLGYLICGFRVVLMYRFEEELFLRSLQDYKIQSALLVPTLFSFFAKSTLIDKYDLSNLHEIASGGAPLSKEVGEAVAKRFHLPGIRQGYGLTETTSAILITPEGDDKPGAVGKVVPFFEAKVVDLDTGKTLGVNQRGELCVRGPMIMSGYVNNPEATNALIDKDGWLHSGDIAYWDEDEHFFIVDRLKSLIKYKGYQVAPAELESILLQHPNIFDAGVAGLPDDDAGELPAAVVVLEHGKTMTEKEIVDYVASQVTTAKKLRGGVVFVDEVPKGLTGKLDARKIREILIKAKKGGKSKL
Sequence of Albumin (Bos taurus) (P02769 whole entry, looked up): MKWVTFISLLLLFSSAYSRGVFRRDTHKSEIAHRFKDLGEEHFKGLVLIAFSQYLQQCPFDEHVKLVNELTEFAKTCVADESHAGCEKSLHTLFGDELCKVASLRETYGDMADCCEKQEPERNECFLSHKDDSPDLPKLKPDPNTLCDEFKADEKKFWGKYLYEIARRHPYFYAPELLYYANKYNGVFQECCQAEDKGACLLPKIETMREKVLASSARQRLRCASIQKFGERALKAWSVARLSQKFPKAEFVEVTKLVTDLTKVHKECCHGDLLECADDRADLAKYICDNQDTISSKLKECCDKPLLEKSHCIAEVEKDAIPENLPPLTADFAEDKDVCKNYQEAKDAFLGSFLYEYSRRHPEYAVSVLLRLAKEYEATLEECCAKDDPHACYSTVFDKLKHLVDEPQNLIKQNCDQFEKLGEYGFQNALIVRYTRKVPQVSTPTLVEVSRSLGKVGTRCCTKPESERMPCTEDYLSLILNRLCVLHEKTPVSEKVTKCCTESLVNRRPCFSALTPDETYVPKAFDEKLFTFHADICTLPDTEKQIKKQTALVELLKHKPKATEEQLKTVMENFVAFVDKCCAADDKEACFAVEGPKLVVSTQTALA

`COc1ccc(C(=O)Nc2cccc(CN3C(=O)[C@@]4(O[C@@H](CCO)[C@H]([Si](C)(C)c5ccc(OC)cc5)[C@H]4C)c4ccccc43)c2)cc1`: the composite z-score is 0.558 in the experiment with Albumin (Bos taurus); -0.0343 in experiment [2]; -0.14 in [3]; 0.211 in [4]; 0.421 in experiment [5]; 0.0002 in experiment [6]. Besides, the composite z-score with Sam68 (KHDRBS1) is 1.18; in [7], -0.143; in experiment [8], 1.01; in experiment [9], 0.338; in experiment [10], 1.07; in [11], -0.177. For the same molecule, the composite z-score in [12] is 0.795; in experiment [13], 1; in experiment [14], -0.169; in the experiment with Lefty1 it was 0.143; in [16], 0.327. In addition, the composite Z-score in experiment [1] was -0.0927 (inactive). Also, the values for the z-score in experiment [15] and in experiment [17] were -1.29 and -1.96 (inactive), respectively.
Consider `C=CCN1C(=O)[C@@]2(O[C@@H](CCO)[C@H]([Si](C)(C)c3ccc(OC)cc3)[C@H]2C)c2cc(N3C(=O)c4cccc5cccc3c45)ccc21`, for which the composite z-score in the experiment with Albumin (Bos taurus) was 0.691; in [2], 0.0425; in experiment [3], -0.0956; in experiment [4], 0.355; in [5], 0.964; in [6] it was 1.13. Further, the composite z-score was 0.897 in the experiment with Sam68 (KHDRBS1); -0.487 in experiment [7]; 1.06 in [8]; 2.09 in [9]; 1 in experiment [10]; 0.617 in [11]. In addition, the composite z-score is 0.302 in experiment [12]; -0.233 in experiment [13]; -0.145 in experiment [14]; -0.272 with Lefty1; 0.525 in [16]. Besides, the composite Z-score in [1] was -0.159 (inactive). In addition, the z-score in experiment [15] is -0.456; in experiment [17], -1.53 (inactive).
Consider `COc1ccc(C#Cc2ccc3c(c2)[C@]2(C(=O)N3)[C@H](c3ccc(O)cc3)N3[C@H](c4ccccc4)[C@H](c4ccccc4)OC(=O)[C@H]3[C@@H]2C(N)=O)cc1`, for which the composite z-score is -0.524 in the experiment with Albumin (Bos taurus); -0.299 in experiment [2]; -0.147 in experiment [3]; 0.662 in experiment [4]; 1.25 in experiment [5]; 0.0742 in experiment [6]. Besides, the composite z-score with Sam68 (KHDRBS1) was 0.278; in experiment [7] it was -1.54; in experiment [8], -0.211; in experiment [9] it was 2.17; in experiment [10] it was -0.0669; in experiment [11], 0.627. For the same molecule, the composite z-score in experiment [12] was -0.063; in experiment [13] it was -0.482; in [14], -0.617; in the experiment on Lefty1, -0.9; in [16], -0.0907. Besides, in experiment [1], the composite Z-score was 1.08 (inactive). The values for the z-score in experiment [15] and in experiment [17] were -1.59 and -1.44 (inactive), respectively.
With `COc1ccc([Si](C)(C)[C@@H]2[C@@H](CC(=O)N3CCC[C@H]3CO)O[C@]3(C(=O)N(Cc4ccc(N5CCC5=O)cc4)c4ccccc43)[C@H]2C)cc1`, the composite z-score with Albumin (Bos taurus) was -0.82; in experiment [2], 0.0026; in experiment [3] it was -0.0624; in experiment [4], 0.415; in experiment [5], 1.05; in experiment [6], -0.31. Also, the composite z-score in the experiment on Sam68 (KHDRBS1) came to 1.31; in experiment [7], 0.183; in experiment [8], 1.08; in experiment [9], 2.01; in experiment [10], 1.13; in experiment [11] it was 0.983. Also, the composite z-score was found to be 0.406 in experiment [12]; 0.712 in experiment [13]; 0.589 in [14]; 1.04 in the experiment with Lefty1; 0.0389 in experiment [16]. Besides, the composite Z-score in experiment [1] is 0.566 (inactive). Further, the z-score in [15] was 1.55; in experiment [17], -1.45 (inactive).
With `C=C(/C(=C/C[C@H](OC(=O)c1ccncc1)c1cccc(OCCO)c1)c1cc(C(=O)OC)ccc1OC)C(C)C`, the composite z-score with Albumin (Bos taurus) was -0.768; in experiment [2] it was -0.16; in experiment [3], -0.12; in experiment [4], 0.47; in [5], 0.239; in experiment [6], 0.11. Moreover, the composite z-score in the experiment with Sam68 (KHDRBS1) was 1.12; in experiment [7], -1.23; in [8], 0.505; in experiment [9] it was -0.538; in [10], 0.101; in [11] it was 0.72. Moreover, the composite z-score in experiment [12] was -0.188; in experiment [13] it was -0.0075; in experiment [14], 0.266; in the experiment with Lefty1, 0.411; in experiment [16], 0.844. Also, in experiment [1], the composite Z-score was 0.415 (inactive). Also, the z-score was 2 in experiment [15] and -0.979 (inactive) in experiment [17].
With `[N-]=[N+]=NCc1ccccc1C[C@]1(C(=O)NCc2ccccc2)N=C(c2ccc(OCCCO)cc2)O[C@H]1c1ccccc1`, the composite z-score in the experiment with Albumin (Bos taurus) was 0.992; in experiment [2], 0.2; in experiment [3], 0.139; in experiment [4], 0.396; in experiment [5], 1.85; in experiment [6], 1.45. Also, the composite z-score in the experiment on Sam68 (KHDRBS1) was 1.16; in experiment [7], -1.4; in experiment [8], 1.09; in experiment [9] it was 1.67; in [10], 1.18; in experiment [11], 0.445. In addition, the composite z-score is 0.813 in experiment [12]; -0.257 in [13]; -0.0593 in experiment [14]; -1.17 in the experiment on Lefty1; 1.24 in experiment [16]. Besides, the composite Z-score in experiment [1] is 0.945 (inactive). For the same molecule, the z-score was 0.488 in experiment [15] and -1.19 (inactive) in [17].
